{"source": "PubChem BioAssay AID434973", "about": "(Sanford-Burnham Center for Chemical Genomics, 2010)", "note": "Hit rate of the full screen: of about 330,000 compounds, about 4,900 (1.5%) were called active.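 The calls were made as follows: active = inhibition above about 50% at the single test dose (limit read from the data); inactive = the rest.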 What follows is part of a selection rich in actives, with near analogues and random picks from the rest.", "data": [{"biological_target": "Sentrin-specific protease 7 (Homo sapiens) (UniProt Q9BQF6)", "test": "SENP7 protease inhibitors, primary screen, biochemical, luminescence, uHTS (AID 434973);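 also: plate controls were DMSO with enzyme for no effect and no enzyme buffer wells for full effect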", "conditions": "recombinant SENP7, Z-RLRGG-aminoluciferin luminescence, 40 min; at 5 µM; active compounds read high", "values": [{"smiles": "COc1ccc(-c2cn3cccnc3n2)cc1", "inhibition": "1.35% (inactive)"}, {"smiles": "CCOc1ccc(Oc2nc(C)cc(OC)n2)nn1", "inhibition": "-1.32% (inactive)"}, {"smiles": "O=C(c1ccc(=O)oc1)N1CCC(C(O)(c2ccccc2)c2ccccc2)CC1", "inhibition": "-5.43% (inactive)"}, {"smiles": "COC(=O)c1ccc(NC(=O)CSc2nnc(Cc3cccn3C)n2-c2ccc(F)cc2)cc1", "inhibition": "9.96% (inactive)"}, {"smiles": "N#Cc1ccccc1NC(=O)c1ccc2c(c1)OCO2", "inhibition": "2.46% (inactive)"}, {"smiles": "Cc1ccccc1CSc1nnc(CCCCCNC(=O)OC(C)(C)C)o1", "inhibition": "8.18% (inactive)"}, {"smiles": "Cc1[nH]n(-c2ccc([N+](=O)[O-])cc2)c(=O)c1C=NCCN1CCN(C(=O)c2ccccc2F)CC1", "inhibition": "82.4% (active)"}, {"smiles": "NC(=O)CSc1nnc(NC(=O)c2ccc3ccccc3c2)s1", "inhibition": "-4.32% (inactive)"}, {"smiles": "COc1cc(OC)cc(/C(N)=N/O)c1", "inhibition": "0.905% (inactive)"}, {"smiles": "O=C(c1ccc(CSc2ccccc2)cc1)N1CCCCCC1", "inhibition": "72.6% (active)"}, {"smiles": "O=C(NCc1cccnc1)c1cccnc1Sc1ccc(Cl)cc1", "inhibition": "2.66% (inactive)"}, {"smiles": "CCN1C(=O)c2cccc3c(N)ccc1c23", "inhibition": "95.9% (active)"}, {"smiles": "Brc1ccc(-c2noc(-c3ccccc3)n2)o1", "inhibition": "88.5% (active)"}, {"smiles": "COc1ccccc1N=C(C)C1=C(O)COC1=O", "inhibition": "-4.17% (inactive)"}, {"smiles": "Cc1ccc(C(=O)NNC(=O)c2ccc3c(c2)OCCO3)cc1", "inhibition": "6.51% (inactive)"}, {"smiles": "CCC1C(=O)c2ccccc2N(C)C1=O", "note": "(configuration not stated)", "inhibition": "-6.31% (inactive)"}, {"smiles": "CCOC(=O)c1c(N)sc2c1CCCC2=O", "inhibition": "-8.61% (inactive)"}, {"smiles": "COc1cc(C(=O)OCC(=O)NC23CC4CC(CC(C4)C2)C3)cc(OC)c1OC", "inhibition": "7.88% (inactive)"}, {"smiles": "Cc1cc(C)nc(NC(=O)c2cccc([N+](=O)[O-])c2)c1", "inhibition": "2.66% (inactive)"}, {"smiles": "COc1ccc(C(=O)Nc2cc(C)c(NC(=O)c3ccccc3OC)cn2)cc1", "inhibition": "9.47% (inactive)"}, {"smiles": "Cc1ccccc1N1CC(c2nc3ccccc3[nH]2)CC1=O", "note": "(configuration not stated)", "inhibition": "4.87% (inactive)"}, {"smiles": "COc1cc(SC)ccc1C(=O)Nc1cc(C)ccn1", "inhibition": "60.6% (active)"}, {"smiles": "O=C1/C(=C/c2cccs2)SC(=S)N1C1CCS(=O)(=O)C1", "note": "(configuration not stated)", "inhibition": "0.763% (inactive)"}, {"smiles": "COc1ccc(C2/C(=C(/O)c3ccc(OC(C)C)cc3)C(=O)C(=O)N2CCCN2CCOCC2)cc1", "note": "(configuration not stated)", "inhibition": "-3.1% (inactive)"}, {"smiles": "O=[N+]([O-])c1ccc2oc(-c3cccc(O)c3)nc2c1", "inhibition": "87.7% (active)"}, {"smiles": "CC(=O)c1ccc(NC(=O)c2ccc3c(Cl)c4c(nc3c2)CCCC4)cc1", "inhibition": "-3.44% (inactive)"}, {"smiles": "Cc1ccc(CSc2ccc(S(=O)(=O)N3CCCCC3)cn2)cc1", "inhibition": "14.9% (inactive)"}, {"smiles": "CSCCNCc1cn(-c2ccc(F)cc2F)nc1-c1ccccc1C", "inhibition": "8.28% (inactive)"}, {"smiles": "CN(c1ccc2nc3ccccc3c(=O)n2n1)C1CCCCC1", "inhibition": "93.7% (active)"}, {"smiles": "O=c1c2cc(-c3ccccc3)sc2nc2n1N=C(c1cccs1)CS2", "inhibition": "74.3% (active)"}, {"smiles": "O=C(COC(=O)c1ccc2c(c1)OCCO2)NCc1ccccc1Cl", "inhibition": "-9.15% (inactive)"}, {"smiles": "CC(C)(C)C1CCC(OC(=O)CCC(=O)Nc2ccccc2)CC1", "note": "(configuration not stated)", "inhibition": "3.21% (inactive)"}, {"smiles": "COc1ccc(-c2sc3ccccc3c2-c2ccc(OCCN3CCOCC3)cc2)cc1", "inhibition": "-12.1% (inactive)"}, {"smiles": "O=C(Nc1ccc(N2CCOCC2)cc1)c1cccc(S(=O)(=O)N2CCOCC2)c1", "inhibition": "8.65% (inactive)"}, {"smiles": "COc1ccc(C(C)NC(=O)C2CCCC2)cc1", "note": "(configuration not stated)", "inhibition": "1.04% (inactive)"}, {"smiles": "COc1ccc(NC(=O)c2ccco2)cc1NC(=O)c1ccc(C#N)cc1F", "inhibition": "1.99% (inactive)"}, {"smiles": "O=C(Cn1c(=S)nc2ccccn21)N1CCc2ccccc2C1", "inhibition": "-0.589% (inactive)"}, {"smiles": "COc1ccc(NC(=O)NN2CCN(C)CC2)c(OC)c1", "inhibition": "0.214% (inactive)"}, {"smiles": "COc1ccc([N+](=O)[O-])cc1N(CC(O)CN(CC(C)C)CC(C)C)S(=O)(=O)c1ccc(C)cc1", "note": "(configuration not stated)", "inhibition": "3.08% (inactive)"}, {"smiles": "CCC(C(=O)NC1CCCC1)N(C(=O)c1snc(C(N)=O)c1N)c1ccc2c(c1)OCCO2", "note": "(configuration not stated)", "inhibition": "5.07% (inactive)"}, {"smiles": "COc1ccc(N2CCN(C(=O)c3cn(C)c4ccc(S(=O)(=O)N5CCOCC5)cc4c3=O)CC2)cc1", "inhibition": "8.09% (inactive)"}, {"smiles": "CC(C)n1c(COc2ccccc2)nc2ccccc21", "inhibition": "15% (inactive)"}, {"smiles": "COc1ccccc1N=Cc1c(O)c2ccccc2oc1=O", "inhibition": "88% (active)"}, {"smiles": "CCc1ccc(-c2cc(C(=O)NCc3ccco3)c3ccccc3n2)s1", "inhibition": "6.27% (inactive)"}, {"smiles": "O=C(N/N=C/c1cccc(O)c1)c1cc2c(ccc3ccccc32)o1", "inhibition": "-13.1% (inactive)"}, {"smiles": "CN1C/C(=C/c2cccs2)C(=O)/C(=C\\c2cccs2)C1", "inhibition": "7.35% (inactive)"}, {"smiles": "Nc1nc(SCc2cccc(Br)c2)n[nH]1", "inhibition": "0.492% (inactive)"}, {"smiles": "COc1ccc(CNC(=O)C2CCC(CNc3c(N4CCOCC4)c(=O)c3=O)CC2)cc1", "note": "(configuration not stated)", "inhibition": "-10.4% (inactive)"}, {"smiles": "CC(=O)N1CCN(S(=O)(=O)c2c(F)cc(F)c(Cl)c2F)CC1", "inhibition": "2.44% (inactive)"}, {"smiles": "COc1cc(/C=N/NC(=O)CCc2n[nH]c(=O)[nH]c2=O)ccc1O", "inhibition": "2% (inactive)"}, {"smiles": "O=C(O)/C=C/C(=O)NNc1ccc([N+](=O)[O-])cc1", "inhibition": "81.7% (active)"}, {"smiles": "Nc1c(C(=O)c2cccs2)sc2nsc(SCCN3CCCCC3)c12", "inhibition": "9.3% (inactive)"}, {"smiles": "COc1ccc(CNC(=O)COc2ccccc2C(=O)c2cnn(-c3ccccc3)c2)cc1OC", "inhibition": "60.9% (active)"}, {"smiles": "Cn1c(-c2ccco2)nc2cc3ccccc3cc21", "inhibition": "98.5% (active)"}, {"smiles": "Cc1[nH]n(-c2ccccc2)c(=O)c1N=Nc1ccccc1C(=O)N1CCCCC1", "inhibition": "0.644% (inactive)"}, {"smiles": "CC1=C(C)CC(C(=O)NC(C)CCc2ccccc2)C(C(=O)O)C1", "note": "(configuration not stated)", "inhibition": "4.76% (inactive)"}, {"smiles": "Cc1nc(-c2ccc(F)cc2)c(CC(=O)N(C)CC(=O)Nc2c(C)cccc2C)s1", "inhibition": "-11.8% (inactive)"}, {"smiles": "CC1CCN(C(=O)C2CCN(S(=O)(=O)N3CCC4(CC3)OCCO4)CC2)CC1", "inhibition": "6.94% (inactive)"}, {"smiles": "Cc1ccc(NC(=O)CSCC(=O)Nc2sccc2C#N)cc1", "inhibition": "1.52% (inactive)"}, {"smiles": "COc1ccc(NC(=O)NCc2ccc3c(c2)OCO3)c(OC)c1", "inhibition": "6.56% (inactive)"}, {"smiles": "COc1cc(C2/C(=C(\\O)c3ccc4c(c3)CC(C)O4)C(=O)C(=O)N2c2nnc(C)s2)cc(OC)c1OC", "note": "(configuration not stated)", "inhibition": "0.235% (inactive)"}, {"smiles": "COc1cccc(NC(=O)CN(C)CC(=O)Nc2ccc3c(c2)CCC3)c1", "inhibition": "10.1% (inactive)"}, {"smiles": "CC(=O)NC1C(Oc2ccc(C=O)cc2)OC(COC(C)=O)C(OC(C)=O)C1OC(C)=O", "note": "(configuration not stated)", "inhibition": "5.78% (inactive)"}, {"smiles": "Cc1ccnc(NC(=O)c2ccoc2C)c1", "inhibition": "71.9% (active)"}, {"smiles": "Cc1cccc(NC(=O)CSCC(=O)Nc2nnc(C3CC3)s2)c1", "inhibition": "4.12% (inactive)"}, {"smiles": "COCCN(CCOC)c1nc(N)c2c(N)nc3c(c2c1C#N)CC(=O)N3Cc1ccc(Cl)cc1", "inhibition": "58.9% (active)"}, {"smiles": "CCc1ccc(NC(=O)C(=O)NNC(=O)c2cccs2)cc1", "inhibition": "51.4% (active)"}, {"smiles": "C/C(=N\\NC(=O)CNC(=O)C(c1ccccc1)c1ccccc1)c1ccc(C)cc1", "inhibition": "-4.66% (inactive)"}, {"smiles": "O=C(COC(=O)c1ccc2ncsc2c1)Nc1ccc(Cl)cc1", "inhibition": "-7.82% (inactive)"}, {"smiles": "CCOc1ccc(C(O)Cc2nc3ccccc3n2C)cc1", "note": "(configuration not stated)", "inhibition": "3.12% (inactive)"}, {"smiles": "Cc1ccc(NC(=O)CN(C)CC(=O)Nc2cccc(F)c2)cc1[N+](=O)[O-]", "inhibition": "-3.97% (inactive)"}, {"smiles": "COc1cc(C#Cc2ccc3cc(CCCO)oc(=O)c3c2)cc(OC)c1", "inhibition": "79.7% (active)"}, {"smiles": "CCCn1c(N)c(C(=O)CSc2nnc(-c3cccnc3)n2-c2ccc(C)cc2C)c(=O)[nH]c1=O", "inhibition": "2.06% (inactive)"}, {"smiles": "CCCCC(=O)Nc1c2c(nn1-c1ccc([N+](=O)[O-])cc1)CS(=O)(=O)C2", "inhibition": "-1.87% (inactive)"}, {"smiles": "COC(=O)c1sc(NC(=S)NC(=O)c2ccc(C)cc2)nc1C", "inhibition": "9.77% (inactive)"}, {"smiles": "Cc1ncc(CO)c(/C=N/NC(=O)c2cccc(S(=O)(=O)N3CCCC3)c2)c1O", "inhibition": "-7.56% (inactive)"}, {"smiles": "Cc1ccc(Nc2ncnc3c2cnn3C)c(C)c1", "inhibition": "-0.763% (inactive)"}, {"smiles": "CNc1[nH]ncc1[N+](=O)[O-]", "inhibition": "3.45% (inactive)"}, {"smiles": "OC(CNC1CCCC1)COc1ccc(F)cc1", "note": "(configuration not stated)", "inhibition": "7.04% (inactive)"}, {"smiles": "O=C(/C=C/c1ccc2c(c1)OCCO2)c1ccc(O)cc1", "inhibition": "68.4% (active)"}, {"smiles": "CC1CC(c2ccccc2)n2nc(NC(=O)c3cccs3)nc2N1", "note": "(configuration not stated)", "inhibition": "-9.29% (inactive)"}, {"smiles": "O=[N+]([O-])c1cc(C(F)(F)F)ccc1NN=C1CCCC1", "inhibition": "5.78% (inactive)"}, {"smiles": "O=C(COC(=O)C12CC3CC(CC(O)(C3)C1)C2)NC12CC3CC(CC(C3)C1)C2", "inhibition": "-5.6% (inactive)"}, {"smiles": "CCOC(=O)NNc1cc(C(F)(F)F)ccn1", "inhibition": "13.9% (inactive)"}, {"smiles": "C=CCOc1ccc(/C=C2\\SC(=S)N(CCC(=O)O)C2=O)cc1", "inhibition": "98.9% (active)"}, {"smiles": "Cc1ccc2nc(-c3ccc(Br)cc3)cn2c1", "inhibition": "89.3% (active)"}, {"smiles": "CCCS(=O)(=O)N1CCC(C(=O)NCCCN(C)Cc2ccccc2)CC1", "inhibition": "-8.04% (inactive)"}, {"smiles": "COc1cccc(C(=O)NNC(=O)c2cccc(F)c2)c1", "inhibition": "3.09% (inactive)"}, {"smiles": "O=C1COc2ccc(C(=O)COC(=O)CCOc3ccccc3)cc2N1", "inhibition": "7.4% (inactive)"}, {"smiles": "CCn1c(CC(=O)Nc2ccccc2C)nnc1SCC(=O)NC1=NCCS1", "inhibition": "-7.93% (inactive)"}, {"smiles": "CN1CCN(c2ccc(NC(=O)c3ccc4c(c3)OCCO4)cc2Cl)CC1", "inhibition": "-1.01% (inactive)"}, {"smiles": "CC1CCN(C(=O)c2ccc(CSc3ccc(Cl)cc3)cc2)CC1", "inhibition": "-2.26% (inactive)"}, {"smiles": "COc1ccc(-c2cc3ccc(OCc4nn[nH]n4)cc3oc2=O)cc1", "inhibition": "51% (active)"}, {"smiles": "CCCc1cc(=O)oc2c(C)c(OCC(=O)Nc3ccccn3)ccc12", "inhibition": "70.1% (active)"}, {"smiles": "CN(C)S(=O)(=O)c1cc(NC(=O)CN2C(=O)NC3(CCCc4ccccc43)C2=O)ccc1Cl", "note": "(configuration not stated)", "inhibition": "-13.5% (inactive)"}, {"smiles": "O=C(c1ccco1)N1CCN(C(=O)c2cc(-c3ccccc3F)no2)CC1", "inhibition": "4.1% (inactive)"}, {"smiles": "C=C(Br)Cn1c(CCCC)nc2ccccc21", "inhibition": "2.52% (inactive)"}]}]}
